Experimental data: PubChem BioAssay AID2158 (National Center for Advancing Translational Sciences (NCATS), 2009)
“And” between values parts separate entries of the source, which are not always exact repeats. Equal entries are not always repeated. Results filed as inconclusive are left out. Values without a mark were called inactive. The source made the active and inactive calls. Calls come from the whole dose curve; as a rule, active = well fitted inhibition curve with a large enough effect; inconclusive = small, poorly fitted or top-dose-only effect; inactive = no such curve, though single readings can be large or run the other way.

biological target: Cruzipain (Trypanosoma cruzi) (UniProt P25779); test: Confirmation qHTS Assay for Inhibitors of Cruzain; conditions: purified cruzain, Z-FR-AMC fluorescence, 0.01% Triton; note: nearly all actives have a fitted effect of over 40% in size;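 for activity change, negative = inhibition: plate controls were uninhibited enzyme control for no effect and buffer wells lacking enzyme for full effect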
Sequence (P25779 123-467 limits assumed): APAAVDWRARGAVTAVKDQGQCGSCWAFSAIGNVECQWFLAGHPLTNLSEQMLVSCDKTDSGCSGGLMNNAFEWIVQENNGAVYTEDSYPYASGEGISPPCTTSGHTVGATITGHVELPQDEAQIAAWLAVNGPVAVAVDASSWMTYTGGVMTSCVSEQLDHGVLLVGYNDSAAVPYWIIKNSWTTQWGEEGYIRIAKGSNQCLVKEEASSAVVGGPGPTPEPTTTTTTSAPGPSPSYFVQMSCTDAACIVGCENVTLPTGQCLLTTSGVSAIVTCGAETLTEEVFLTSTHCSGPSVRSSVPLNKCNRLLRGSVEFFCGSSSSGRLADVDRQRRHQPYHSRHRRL
Procedure, shortened: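 Reaction progress from the 60 s rise in AMC fluorescence (ex 360, em 450 nm) after adding 2 uM Z-FR-AMC. Before this, 1.5 nM cruzain sat 15 min at room temperature with compound in pH 5.5 acetate buffer with 5 mM DTT and 0.01% Triton X-100.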
Potency is the fitted concentration of half-maximal effect.

| Compound | activity change, negative = inhibition | Potency |
| --- | --- | --- |
| CNC(=O)c1ccc2nc(-c3ccccc3)c(-c3ccccc3)nc2c1 | -11.4% | – |
| CC(=O)NCCCc1ccc(C(=O)COC(=O)CNC(=O)c2ccc3ccccc3c2)cc1 | -5.36% | – |
| CNc1oc(/C=C/c2cc(OC)c(OC)c(OC)c2)nc1C#N | – | 15.8 µM (active) |
| CN1C(=O)/C(=N\OC(=O)c2cccc3ccccc23)c2ccccc21 | – | 10 µM (active) |
| CC[C@@H](C)[C@H](NC(=O)OC(C)(C)C)c1nnc(S(=O)(=O)Cc2cc(C)ccc2C)o1 | – | 14.1 µM (active) |
| c1ccc2cc3c(NCCN4CCOCC4)ccnc3cc2c1 | -21.6% | – |
| Cc1ccc(CN(Cc2cc3cc4c(cc3[nH]c2=O)OCCO4)Cc2nnnn2Cc2ccco2)cc1 | -25.4% | – |
| O=C(Cn1c(=O)oc2cc(S(=O)(=O)N3CCCCCC3)ccc21)NC1CCCCCCC1 | -3.87% | – |
| O=C(COC(=O)CNC(=O)C1CCCCC1)Nc1ccc2ccccc2c1 | – | 12.6 µM (active) |
| CC(C)(C)OC(=O)CC(=O)NNC(=O)c1cc2ccccc2[nH]1 | -2.89% | – |
| CCn1nc(-c2ccc(C)cc2)nc2c(=O)n(C)c(=O)nc1-2 | – | 2.82 µM (active) |
| C[C@H](CCC(=O)O)[C@H]1CC[C@@H]2[C@@H]3[C@@H](O)C[C@H]4C[C@@H](O)CC[C@@]4(C)[C@H]3CC[C@@]21C | 2.73% | – |
| COc1ccc(NC(=O)C(OC(=O)CNC(=O)c2ccccc2)c2ccccc2)cc1F (stereo not drawn) | – | 11.2 µM (active) |
| CCn1cnc2c(NCc3cccnc3)nc(C#N)nc21 | -4.84% | – |
| CC(C)CC(O)C(=O)Nc1cc(C(F)(F)F)ccc1Cl (stereo not drawn) | -12% | – |
| COc1ccc(S(=O)(=O)NC2CCN(C#N)CC2)cc1 | -4.94% | – |
| O=C(NCCc1nc2ccccc2n1CCCOc1ccccc1Cl)C1CCCCC1 | – | 1.58 µM (active) |
| CCN(c1ccccc1)c1nc(N)nc(C#N)n1 | – | 14.1 µM (active) |
| NC(=S)N/N=C\c1ccc(-c2cccc(Cl)c2Cl)o1 | – | 1 µM (active) |

| Compound | activity change, negative = inhibition | Potency |
| --- | --- | --- |
| CCOc1ccc(CN2C(=O)c3ccccc3Sc3ccc(C(=O)NCc4ccc(C)cc4)cc32)cc1 | 0.925% | – |
| N#Cc1nc(Nc2cccc3ccccc23)nc(NC2CCCC2)n1 | – | 2.82 µM (active) |
| Cc1cccc(Cn2cc(/C=C(/C#N)C(=O)Nc3cccc(Cl)c3)c3ccccc32)c1 | -2.85% | – |
| N#Cc1ccc(NC(=O)COC(=O)CNC(=O)C2CCCCC2)cc1 | – | 14.1 µM (active) |
| Cc1oc(=O)c(NC(=O)c2ccccc2)cc1C(=O)c1ccccc1 | -5.13% | – |
| O=C(Nc1ccccc1)c1ccc(-n2nncc2-c2ccccc2)cc1 | -11.6% | – |
| O=C(Nc1cc(C(F)(F)F)ccc1Cl)[C@H](O)CCc1ccccc1 | -26.3% | – |
| O=C(NCC1CC1)c1ccc2nc(-c3ccoc3)c(-c3ccoc3)nc2c1 | -15.5% | – |
| O=C(NCCc1nc2ccccc2[nH]1)c1cc([N+](=O)[O-])cc([N+](=O)[O-])c1 | – | 0.794 µM (active) |
| CCCCC(OC(=O)CNC(=O)c1ccccc1)C(=O)Nc1cc(C(F)(F)F)ccc1Cl (stereo not drawn) | – | 8.91 µM (active) |
| COc1ccccc1OCCn1c(CCNC(=O)C2CCCCC2)nc2ccccc21 | – | 1.41 µM (active) |
| CN(CCNC(=O)c1cc2c(=O)n(C)c3ccccc3c2n1C)Cc1ccccc1 | -49.8% | – |
| Cc1ccccc1NC(=O)CSc1nnc(-c2ccco2)c(-c2ccco2)n1 | – | 14.1 µM (active) |
| COC(=O)CCC(C)C1CCC2C3C(O)C[C@@H]4CC(O)CC[C@@]4(C)C3CC(O)[C@]12C (stereo partly drawn) | -0.647% | – |
| COc1ccc(-c2nn3c(-c4cc(-c5ccccc5)n[nH]4)nnc3s2)cc1 | -14.7% | – |
| COc1cc(OC)c(-c2nn3c(-c4n[nH]c5c4CCC5)nnc3s2)cc1OC | -3.44% and -1.31% | – |
| COc1ccc(OCCn2c(CCNC(=O)C3CCCCC3)nc3ccccc32)cc1 | – | 1.12 µM (active) |
| CCOC(=O)C(C(=O)OCC)N(C#N)c1nc(SC)nc(N(C)C)n1 | – | 5.01 µM (active) |
| CCCn1c2ccc(F)cc2c2nnc(SCCN3CCCCC3)nc21 | – | 12.6 µM (active) |
